This is part of a sample that, as a whole, favours compounds with a hit. Of some 79,000 tested, about 15% had one in any assay. Calls of active or inactive are those of the source. Cut-off read from the data, not from the text of the source: active = growth inhibition above about 70%; inactive = the rest.
Assays:
[1] = NCI Yeast Anticancer Drug Screen. Data for the rad50 strain (AID 155);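 note: 0% = growth of vehicle-only cultures of the same strain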; settings: S. cerevisiae rad50 strain growth inhibition; at 50.0 µM; active compounds read high
Procedure, shortened: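 Relative growth inhibition (compound vs vehicle) was measured in yeast with a defined repair-gene alteration.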

[2] = NCI Yeast Anticancer Drug Screen. Data for the mec2-1 strain (AID 157); settings: S. cerevisiae mec2-1 strain, at 50.0 µM, active compounds read high
Procedure, shortened: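 Yeast mec2-1 mutant treated with compound. Readout: growth inhibition vs vehicle controls.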

[3] = NCI Yeast Anticancer Drug Screen. Data for the sgs1 mgt1 strain (AID 161);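 note: 0% = growth of cultures given vehicle only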; settings: S. cerevisiae sgs1 mgt1 strain, at 50.0 µM, active compounds read high
Procedure, shortened: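 Genetically altered yeast, compound exposure, growth inhibition relative to vehicle.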

[4] = NCI Yeast Anticancer Drug Screen. Data for the cln2 rad14 strain (AID 165);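 note: 0% = growth equal to vehicle treated cultures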; settings: S. cerevisiae cln2 rad14 strain, at 50.0 µM, active compounds read high
Procedure, shortened: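 cln2 rad14 yeast strain; compound exposure; growth inhibition read vs vehicle controls.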

[5] = NCI Yeast Anticancer Drug Screen. Data for the bub3 strain (AID 167); settings: S. cerevisiae bub3 mutant strain, at 50.0 µM, active compounds read high
Procedure, shortened: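 Screening used yeast with an engineered genetic alteration affecting cell cycle control. Compound-exposed cultures were compared with vehicle cultures, and reduced growth was taken as inhibition.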

[6] = NCI Yeast Anticancer Drug Screen. Data for the mlh1 rad18 strain (AID 175); settings: S. cerevisiae mlh1 rad18 strain growth inhibition; at 50.0 µM; active compounds read high
Procedure, shortened: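 Yeast w/ defined DNA-repair lesions; compound exposure; growth vs vehicle controls → % inhibition.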

Measured: growth inhibition

Oc1cc(N2CCCC2)ccc1/C=N/N1C(=S)N(c2ccccc2)C(=Nc2ccccc2)C1=Nc1ccccc1
inactive: [1] -23.1% | [2] -31.8% | [3] -1.3% | [4] 6.7% | [5] -30.6% | [6] -39.9%

O=c1[nH]c2cc3ccccc3cc2c2ccccc12
inactive: [1] 21.9% | [2] 9.6% | [3] 0.8% | [4] -15.7% | [5] -1.7% | [6] 14.2%

c1cc[n+](-c2nc3ccccc3[n-]2)cc1
inactive: [1] 2.75% | [2] -7% | [3] 6.25% | [4] -18.5% | [5] -13.8% | [6] 3.5%

COc1ccc(S(=O)(=O)O)cc1NS(=O)(=O)c1ccc(C)cc1
inactive: [1] -1.05% | [2] 18.9% | [3] 15.9% | [4] -12.2% | [5] 0.05% | [6] -2.1%

COc1ccc(C(=O)C(C(=O)CCC(=O)Nc2ccc(Cl)c(Cl)c2)c2ccc(OC)cc2)cc1 (configuration not stated)
inactive: [1] -9.65% | [2] 1.7% | [3] -11.3% | [4] -8.6% | [5] 18.6% | [6] -17.9%

CCN1/C(=C/C=C/C=C/c2oc3ccccc3[n+]2CC)Oc2ccccc21
inactive: [1] 34% | [2] 5.6% | [3] 10.1% | [4] 36.8% | [5] 0.2% | [6] 17.2%

CC(C)=CC(=O)C/C(=N\NC(N)=S)C(=O)Nc1ccc(Cl)cc1
inactive: [1] -7.4% | [2] -27.5% | [3] 5.55% | [4] 9.45% | [5] 5.1% | [6] -1.3%

C/C(=C\c1ccc(Cl)cc1)C(C)(C)C(=O)O
inactive: [1] 15.1% | [2] -23.2% | [3] -1.25% | [4] -6.95% | [5] 11% | [6] 19.6%

N#Cc1cccc(O)c1
inactive: [1] -3.45% | [2] -10.7% | [3] -2.45% | [4] 20.1% | [5] 13.7% | [6] 12%

CC(C)NC(=O)OCCN=c1c2ccccc2ccc2ccccc12
inactive: [1] 53.3% | [2] 49.8% | [3] 65.9% | [4] 22.7% | [5] 60.1% | [6] 38.9%

O=S(=O)(O)CNc1ccc(Cl)cc1
inactive: [1] 15.8% | [2] -12.7% | [3] 4.05% | [4] -29.7% | [5] -23.1% | [6] 4.05%

Clc1ccc([I+]c2ccc(Cl)cc2)cc1
active: [1] 96.2% | [2] 95.5% | [3] 97.5% | [4] 97.4% | [5] 97% | [6] 97.2%

O=C(O)c1nc2nc(Cl)c(Cl)nc2[nH]1
inactive: [1] -22.7% | [2] -30.4% | [3] -19.7% | [4] 21.9% | [5] -37.8% | [6] 9.4%

CC(=O)N/C(=C/c1ccccc1)C(=O)NC(C)(C)C
inactive: [1] -13.1% | [2] -6.15% | [3] -9.85% | [4] -4.25% | [5] 1.2% | [6] 0.05%

O=C(Nc1cc(Cl)ccc1Cl)C(=O)C(c1cnc2ccccc2n1)[N+](=O)[O-] (configuration not stated)
inactive: [1] 12.7% | [2] 6.3% | [3] -23.8% | [4] 36.1% | [5] 34.1% | [6] 13.3%

N#C/C(=C/NC(=S)Nc1ccc(S(N)(=O)=O)cc1)C(N)=O
inactive: [1] -44.8% | [2] -89% | [3] -26.4% | [4] -10.8% | [5] -20.4% | [6] -24.1%

COC(=O)c1cocc1C(=O)OC
inactive: [1] -13.9% | [2] -7.25% | [3] -3.75% | [4] -2.8% | [5] -15.3% | [6] -15.9%

COc1cc(=O)n(-c2ccccc2)nc1C#N
inactive: [1] 2.25% | [2] -0.7% | [3] 1.35% | [4] -46.1% | [5] 8.85% | [6] -1.2%

NC(=O)CNC(=O)[C@@H]1CC(OCCC(=O)O)CN1C(=O)C1CCCN1C(=O)OCc1ccccc1 (some centres not stated)
inactive: [1] 0.05% | [2] -0.8% | [3] 1.8% | [4] 6.25% | [5] 1.3% | [6] 6.75%

Nc1c2cc3c(cc2c[n+]2ccc4ccccc4c12)OCO3
inactive: [1] 38.9% | [2] 44% | [3] 32.6% | [4] 19.9% | [5] 43.9% | [6] 54.5%

COC(=O)c1sc(C(=O)OC)c2c1CSC2
inactive: [1] -6% | [2] 5.35% | [3] -18.4% | [4] 2.55% | [5] -8% | [6] 13.2%

N#Cc1c(O)cc(=O)n2c1[nH]c1ccccc12
inactive: [1] -15.2% | [2] -24.3% | [3] -22% | [4] -10.3% | [5] 10.5% | [6] -4.15%

O=C(/C=C/c1ccc(Cl)cc1)c1ccc(Cl)s1
inactive: [1] -52% | [2] -48.8% | [3] -23.1% | [4] -16.2% | [5] -16.1% | [6] -24.9%

Cn1c(=O)cc2n(C)c3ccccc3n2c1=O
inactive: [1] 33.1% | [2] 18.6% | [3] 1.2% | [4] -5.9% | [5] 6.2% | [6] 5.8%

CC1CCCC1N (configuration not stated)
inactive: [1] -13.7% | [2] -12.5% | [3] -24.5% | [4] -27.1% | [5] -5.85% | [6] -7.5%

CCCC(F)C(=O)OCC (configuration not stated)
inactive: [1] 11.5% | [2] -6.35% | [3] 5.4% | [4] -9.35% | [5] 10% | [6] 0.3%

COC(=O)CCc1ccc(N)cc1
inactive: [1] 4.85% | [2] -2.95% | [3] 9.5% | [4] -4.3% | [5] -2.1% | [6] 2.9%

CC(C)(C)c1cc(CCC(=O)Nc2ccc(Cl)cc2)[nH]c(=S)n1
inactive: [1] 1.85% | [2] -16.1% | [3] 0.4% | [4] -8.85% | [5] -5.85% | [6] -14.8%

Cc1ccc(NC(=O)c2ccc(Cl)cc2)cc1
inactive: [1] -8.3% | [2] 1.2% | [3] 8.85% | [4] 3.3% | [5] 0% | [6] -3.55%

O=C1CCCC2=C1C(c1ccccc1)/C(=N/O)O2 (configuration not stated)
inactive: [1] 14.6% | [2] -11.2% | [3] -4.45% | [4] -12.1% | [5] 8% | [6] 16.1%

Cc1ccc(N=Nc2ccc(C)cc2NC(=O)/C=C/c2ccccc2)cc1
inactive: [1] -21.5% | [2] -34.5% | [3] 6.65% | [4] 8.4% | [5] -6.35% | [6] -8.65%

CSC(=O)c1sc(SC)[n+](-c2ccccc2)c1O
inactive: [1] 4.95% | [2] -20.2% | [3] -1% | [4] -5.5% | [5] -13.3% | [6] -7.9%

Cc1cccc(/C=N/NC(=S)N2CCCCCC2)n1
active: [1] 89.3% | [2] 93.2% | [3] 92.1% | [4] 92.8% | [5] 92.2% | [6] 89%

O=C(NN(Cn1c(=S)sc2ccccc21)Cn1c(=S)sc2ccccc21)c1ccccc1O
inactive: [4] 57.6% | [5] 69%
active: [1] 86.7% | [2] 74.2% | [3] 89% | [6] 76.2%

CCc1cccc(CC)c1NC(=O)c1ccc(C)cc1
inactive: [1] -6.25% | [2] -30% | [3] 9.4% | [4] 7.2% | [5] -1.35% | [6] -4%

Clc1nncc(SCc2ccccc2)c1SCc1ccccc1
inactive: [1] 17.2% | [2] 11.6% | [3] 8.3% | [4] -9% | [5] 22.5% | [6] 8.4%

COC(=O)c1c(C=O)cccc1[N+](=O)[O-]
inactive: [1] 22.7% | [2] -0.05% | [3] 1.75% | [4] 0.7% | [5] -14.1% | [6] 15.2%

CCN(CC)CC(C)=O
inactive: [1] -31% | [2] -58.3% | [3] -82.5% | [4] 14.8% | [5] -11.9% | [6] -6.1%

Clc1ccc2c(c1)nnn1nccc21
inactive: [1] 16.4% | [2] 17.6% | [3] -9.8% | [4] 10.9% | [5] 13.8% | [6] 14.8%

CCSCC1C(=O)C23C(O)C1CCC2C12COC3(O)C(O)C1C(C)(C)CCC2O (configuration not stated)
inactive: [1] 16.6% | [2] 18.4% | [3] 7.45% | [4] 10.9% | [5] 2.4% | [6] 7.05%

CCCCCCCCNc1ncnc2[nH]ncc12
inactive: [1] 7.15% | [2] 11.3% | [3] 22.1% | [4] 6.5% | [5] 47.2% | [6] 13.9%

O=C(NCSC1=NCCS1)NCSC1=NCCS1
inactive: [1] -7.05% | [2] -20.4% | [3] 6.85% | [4] 16.5% | [5] 2.85% | [6] -14.8%
